{
  "source": "paper PMC7862700",
  "about": "“An all-to-all approach to the identification of sequence-specific readers for epigenetic DNA modifications on cytosine”",
  "test_in_all_cases": "DAPPL (digital affinity profiling via proximity ligation, sequencing); 10 mM Tris-HCl pH 7.5, 50 mM NaCl, 1 mM DTT, 4% glycerol, room temperature, 30 min; GST-TFs on glutathione beads, 16-mer random dsDNA library, 0.1% formaldehyde crosslink after washing; high values mean tight binding",
  "key": {"FEV": {"biological_target": "T1, FEV (Homo sapiens, UniProt Q99581 1-238)", "T1 sequence": "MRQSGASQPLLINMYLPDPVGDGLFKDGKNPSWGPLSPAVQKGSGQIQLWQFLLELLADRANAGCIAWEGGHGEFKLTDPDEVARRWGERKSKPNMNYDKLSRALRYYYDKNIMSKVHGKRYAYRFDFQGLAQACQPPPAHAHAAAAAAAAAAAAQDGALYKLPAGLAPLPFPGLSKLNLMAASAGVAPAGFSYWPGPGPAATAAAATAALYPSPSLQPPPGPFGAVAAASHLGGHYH", "settings": "protein: recombinant; tags: N-terminal GST; dsDNA, one strand shown", "summary_of_the_method": "(§1)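 Pools of DNA-barcoded human transcription factors, expressed in yeast as GST fusions on glutathione beads and combined with a tag-only sample, were incubated with 200 nmole of a 16-mer random double-stranded DNA library. Incubation took 30 min at room temperature in Tris/NaCl/DTT/glycerol buffer and was followed by washing, 0.1% formaldehyde crosslinking, proximity ligation (BsaI/T4 ligase, 1 h, 37 °C), PCR amplification and sequencing on an Illumina NextSeq500. Binding signal is the ratio of a hexamer's read frequency for a factor to its frequency for the tag-only sample.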"}, "ETV5": {"biological_target": "ETV5 (Homo sapiens, UniProt P41161 1-510)", "sequence (P41161 whole entry)": "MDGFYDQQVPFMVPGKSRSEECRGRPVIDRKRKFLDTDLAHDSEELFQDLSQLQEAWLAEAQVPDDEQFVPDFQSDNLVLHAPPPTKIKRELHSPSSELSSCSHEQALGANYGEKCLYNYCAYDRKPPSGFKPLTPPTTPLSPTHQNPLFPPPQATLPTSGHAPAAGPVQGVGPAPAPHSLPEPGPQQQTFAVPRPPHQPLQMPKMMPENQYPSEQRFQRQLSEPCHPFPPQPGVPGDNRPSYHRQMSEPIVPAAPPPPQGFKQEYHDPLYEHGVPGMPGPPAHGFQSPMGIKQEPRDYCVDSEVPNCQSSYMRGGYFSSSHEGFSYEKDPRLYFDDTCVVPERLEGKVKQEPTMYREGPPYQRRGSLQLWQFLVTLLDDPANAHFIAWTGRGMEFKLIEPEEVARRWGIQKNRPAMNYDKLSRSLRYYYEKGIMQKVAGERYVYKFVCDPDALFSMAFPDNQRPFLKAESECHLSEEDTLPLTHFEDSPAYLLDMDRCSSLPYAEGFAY", "settings": "protein: recombinant; tags: N-terminal GST; dsDNA, one strand shown", "summary_of_the_method": "as §1"}, "HSF1": {"biological_target": "HSF1 (Homo sapiens, UniProt Q00613 1-529)", "sequence (Q00613 whole entry)": "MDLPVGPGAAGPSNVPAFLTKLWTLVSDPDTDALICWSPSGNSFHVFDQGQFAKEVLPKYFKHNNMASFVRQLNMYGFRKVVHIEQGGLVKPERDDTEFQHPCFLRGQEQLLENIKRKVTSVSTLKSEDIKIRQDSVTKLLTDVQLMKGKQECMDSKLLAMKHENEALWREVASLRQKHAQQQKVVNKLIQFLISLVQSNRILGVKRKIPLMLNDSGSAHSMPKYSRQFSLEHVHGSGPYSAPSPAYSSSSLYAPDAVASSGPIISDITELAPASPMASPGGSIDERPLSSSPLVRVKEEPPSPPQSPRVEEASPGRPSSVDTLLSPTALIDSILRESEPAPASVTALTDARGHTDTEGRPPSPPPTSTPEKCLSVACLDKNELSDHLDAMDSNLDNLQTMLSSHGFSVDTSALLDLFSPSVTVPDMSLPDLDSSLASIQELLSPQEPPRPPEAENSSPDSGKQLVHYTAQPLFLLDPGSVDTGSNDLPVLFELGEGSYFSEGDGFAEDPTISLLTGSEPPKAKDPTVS", "settings": "protein: recombinant; tags: N-terminal GST; chain copies: 3; dsDNA, one strand shown", "summary_of_the_method": "as §1"}, "SPIC": {"biological_target": "T2, SPIC (Homo sapiens, UniProt Q8N5J4 1-248)", "T2 sequence": "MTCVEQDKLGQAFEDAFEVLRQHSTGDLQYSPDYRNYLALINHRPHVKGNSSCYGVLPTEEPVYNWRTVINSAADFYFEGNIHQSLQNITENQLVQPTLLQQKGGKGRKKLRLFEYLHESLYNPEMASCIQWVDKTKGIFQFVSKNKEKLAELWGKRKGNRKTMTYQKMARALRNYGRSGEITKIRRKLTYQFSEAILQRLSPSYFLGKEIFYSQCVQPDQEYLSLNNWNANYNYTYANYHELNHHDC", "settings": "protein: recombinant; tags: N-terminal GST; dsDNA, one strand shown", "summary_of_the_method": "as §1"}, "ELF4": {"biological_target": "ELF4 (Homo sapiens, UniProt Q99607 1-663)", "sequence (Q99607 whole entry)": "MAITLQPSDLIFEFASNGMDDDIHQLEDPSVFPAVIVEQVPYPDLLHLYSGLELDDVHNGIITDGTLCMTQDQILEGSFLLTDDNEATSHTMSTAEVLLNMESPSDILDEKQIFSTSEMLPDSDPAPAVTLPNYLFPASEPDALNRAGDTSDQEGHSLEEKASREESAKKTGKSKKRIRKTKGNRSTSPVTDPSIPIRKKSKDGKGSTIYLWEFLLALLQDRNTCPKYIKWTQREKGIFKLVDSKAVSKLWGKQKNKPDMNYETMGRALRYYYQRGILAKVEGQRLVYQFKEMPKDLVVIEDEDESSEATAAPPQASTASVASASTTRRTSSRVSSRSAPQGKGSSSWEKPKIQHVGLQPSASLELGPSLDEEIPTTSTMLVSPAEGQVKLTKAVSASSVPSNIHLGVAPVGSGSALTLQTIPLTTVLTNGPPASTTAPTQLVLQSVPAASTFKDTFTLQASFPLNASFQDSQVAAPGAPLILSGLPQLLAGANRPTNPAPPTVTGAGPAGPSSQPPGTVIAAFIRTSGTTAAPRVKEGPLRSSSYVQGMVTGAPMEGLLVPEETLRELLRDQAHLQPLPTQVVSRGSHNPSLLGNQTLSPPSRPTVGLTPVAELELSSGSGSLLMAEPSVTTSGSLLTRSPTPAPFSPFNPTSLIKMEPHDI", "settings": "protein: recombinant; tags: N-terminal GST; dsDNA, one strand shown", "summary_of_the_method": "as §1"}, "ELK4": {"biological_target": "T3, ELK4 (Homo sapiens, UniProt P28324-2 1-405)", "T3 sequence": "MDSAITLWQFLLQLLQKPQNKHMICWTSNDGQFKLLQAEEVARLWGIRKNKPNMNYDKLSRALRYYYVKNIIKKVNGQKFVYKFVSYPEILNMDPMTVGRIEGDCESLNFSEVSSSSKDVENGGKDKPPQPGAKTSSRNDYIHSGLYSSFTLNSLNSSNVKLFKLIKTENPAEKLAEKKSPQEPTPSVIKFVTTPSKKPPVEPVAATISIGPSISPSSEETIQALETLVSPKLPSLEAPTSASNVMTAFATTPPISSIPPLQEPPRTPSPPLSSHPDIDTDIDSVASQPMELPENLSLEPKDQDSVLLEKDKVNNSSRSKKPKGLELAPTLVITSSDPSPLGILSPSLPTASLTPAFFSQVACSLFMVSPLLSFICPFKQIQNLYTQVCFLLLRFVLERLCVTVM", "settings": "protein: recombinant; tags: N-terminal GST; dsDNA, one strand shown", "summary_of_the_method": "as §1"}, "ETV2": {"biological_target": "T4, ETV2 (Homo sapiens, UniProt O00321 1-342)", "T4 sequence": "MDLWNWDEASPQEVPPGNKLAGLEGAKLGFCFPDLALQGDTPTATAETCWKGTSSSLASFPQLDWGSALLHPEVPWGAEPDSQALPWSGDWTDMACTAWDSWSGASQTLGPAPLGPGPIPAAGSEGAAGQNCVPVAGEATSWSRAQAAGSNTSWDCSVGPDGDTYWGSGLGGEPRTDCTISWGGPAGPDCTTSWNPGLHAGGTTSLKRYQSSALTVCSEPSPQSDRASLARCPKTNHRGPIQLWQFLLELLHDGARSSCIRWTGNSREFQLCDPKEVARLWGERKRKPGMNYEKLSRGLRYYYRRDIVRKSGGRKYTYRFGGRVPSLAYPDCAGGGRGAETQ", "settings": "protein: recombinant; tags: N-terminal GST; dsDNA, one strand shown", "summary_of_the_method": "as §1"}, "ELF3": {"biological_target": "T5, ELF3 (Homo sapiens, UniProt P78545 1-371)", "T5 sequence": "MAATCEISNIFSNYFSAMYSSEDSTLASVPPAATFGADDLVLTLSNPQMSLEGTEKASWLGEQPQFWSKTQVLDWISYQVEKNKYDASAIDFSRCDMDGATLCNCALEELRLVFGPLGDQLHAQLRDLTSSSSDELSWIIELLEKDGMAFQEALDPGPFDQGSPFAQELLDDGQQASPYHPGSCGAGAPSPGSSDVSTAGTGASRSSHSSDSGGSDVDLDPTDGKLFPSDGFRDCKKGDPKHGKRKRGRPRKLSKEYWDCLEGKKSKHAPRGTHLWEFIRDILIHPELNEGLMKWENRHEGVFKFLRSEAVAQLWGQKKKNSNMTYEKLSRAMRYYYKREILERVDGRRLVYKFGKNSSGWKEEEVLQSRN", "settings": "protein: recombinant; tags: N-terminal GST; dsDNA, one strand shown", "summary_of_the_method": "as §1"}, "CRX": {"biological_target": "CRX (Homo sapiens, UniProt O43186 1-299)", "sequence (O43186 whole entry)": "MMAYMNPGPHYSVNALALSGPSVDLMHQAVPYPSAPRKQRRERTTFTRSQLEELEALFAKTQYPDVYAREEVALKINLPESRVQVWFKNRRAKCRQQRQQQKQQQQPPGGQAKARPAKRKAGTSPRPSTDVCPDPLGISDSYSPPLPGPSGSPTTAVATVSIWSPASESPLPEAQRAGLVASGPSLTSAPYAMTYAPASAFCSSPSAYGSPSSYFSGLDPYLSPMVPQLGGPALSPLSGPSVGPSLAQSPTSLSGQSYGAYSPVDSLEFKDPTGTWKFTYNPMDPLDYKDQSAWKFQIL", "settings": "protein: recombinant; tags: N-terminal GST; dsDNA, one strand shown", "summary_of_the_method": "as §1"}},
  "data": [
    {"sequence": "CTTCTT", "values": [
      {"measurement": "binding signal", "setting": "FEV", "value": "1.48 fold enrichment (6-mer frequency, TF over GST control)"},
      {"measurement": "binding signal", "setting": "ETV5", "value": "1.59 fold enrichment (6-mer frequency, TF over GST control)"},
      {"measurement": "binding signal", "setting": "HSF1", "value": "1.84 fold enrichment (6-mer frequency, TF over GST control)"},
      {"measurement": "binding signal", "setting": "SPIC", "value": "1.61 fold enrichment (6-mer frequency, TF over GST control)"},
      {"measurement": "binding signal", "setting": "ELF4", "value": "1.6 fold enrichment (6-mer frequency, TF over GST control)"},
      {"measurement": "binding signal", "setting": "ELK4", "value": "1.58 fold enrichment (6-mer frequency, TF over GST control)"},
      {"measurement": "binding signal", "setting": "ETV2", "value": "1.53 fold enrichment (6-mer frequency, TF over GST control)"},
      {"measurement": "binding signal", "setting": "ELF3", "value": "1.45 fold enrichment (6-mer frequency, TF over GST control)"},
      {"measurement": "binding signal", "setting": "CRX", "value": "1.89 fold enrichment (6-mer frequency, TF over GST control)"}
    ]}
  ]
}
